# Measured values published in paper PMC4336329 (PLoS ONE, 2015).
# Out of some 310,000 compounds screened, about 14,000 (4.5%) showed an effect of 50% or more. Effects have a minus sign here. The list comes from a sample in which strong results are over-represented; it also holds similar structures and randomly drawn compounds.
# Target: human ether-à-go-go-related gene (hERG) potassium channel (human, UniProt Q12809)
# Assay: primary screen, population patch clamp on CHO cells stably expressing hERG; higher = less effect of the substance
# 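Note: peak tail current of the secondary pulse compared with the same well before compound.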
# Sequence of human ether-à-go-go-related gene (hERG) potassium channel (Q12809 whole entry, looked up): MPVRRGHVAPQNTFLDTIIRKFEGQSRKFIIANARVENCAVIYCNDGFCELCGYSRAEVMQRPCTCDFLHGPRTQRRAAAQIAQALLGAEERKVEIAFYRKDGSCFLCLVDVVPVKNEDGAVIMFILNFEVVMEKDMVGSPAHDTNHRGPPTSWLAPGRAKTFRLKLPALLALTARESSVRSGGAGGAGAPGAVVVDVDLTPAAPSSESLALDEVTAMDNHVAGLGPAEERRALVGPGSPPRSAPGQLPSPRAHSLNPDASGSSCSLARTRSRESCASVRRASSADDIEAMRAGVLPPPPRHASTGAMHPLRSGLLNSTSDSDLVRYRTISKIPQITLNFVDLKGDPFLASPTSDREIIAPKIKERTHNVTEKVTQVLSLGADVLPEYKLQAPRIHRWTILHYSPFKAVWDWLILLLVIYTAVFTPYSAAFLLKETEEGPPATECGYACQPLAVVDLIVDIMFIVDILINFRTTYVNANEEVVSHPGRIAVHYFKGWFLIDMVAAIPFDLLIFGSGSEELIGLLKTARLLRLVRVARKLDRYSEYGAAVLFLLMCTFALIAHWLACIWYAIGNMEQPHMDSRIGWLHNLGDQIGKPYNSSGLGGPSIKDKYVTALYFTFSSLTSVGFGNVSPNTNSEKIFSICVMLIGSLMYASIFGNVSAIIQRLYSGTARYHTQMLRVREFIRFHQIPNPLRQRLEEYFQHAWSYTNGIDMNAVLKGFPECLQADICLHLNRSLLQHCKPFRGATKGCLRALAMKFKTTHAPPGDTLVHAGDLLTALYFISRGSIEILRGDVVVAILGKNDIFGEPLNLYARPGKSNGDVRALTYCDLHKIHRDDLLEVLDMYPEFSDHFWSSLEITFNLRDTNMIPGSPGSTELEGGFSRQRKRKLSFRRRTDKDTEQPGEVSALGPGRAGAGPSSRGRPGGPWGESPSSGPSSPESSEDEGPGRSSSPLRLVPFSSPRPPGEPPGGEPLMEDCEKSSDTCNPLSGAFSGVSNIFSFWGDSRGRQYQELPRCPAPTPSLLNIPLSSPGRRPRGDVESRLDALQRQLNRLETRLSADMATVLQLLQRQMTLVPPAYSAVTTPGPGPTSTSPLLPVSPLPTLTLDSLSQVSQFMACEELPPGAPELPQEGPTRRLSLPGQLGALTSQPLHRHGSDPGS
row,Structure (SMILES),"hERG current change (%, negative = inhibition) at 10uM [%]"
1,O=C(NCC1CCCCC1)c1cccc([N+](=O)[O-])c1,9.98
2,O=[N+]([O-])c1ccc(N2CCN(S(=O)(=O)c3ccc(Cl)c(Cl)c3)CC2)cc1NCCN1CCOCC1,3.04
3,CCOC(=O)c1cnc2c(C)c(Cl)ccc2c1NCCCN1CCOCC1,-49.2
4,COc1cc(CN2CCN(Cc3ccc([N+](=O)[O-])cc3)CC2)c([N+](=O)[O-])cc1OC.O=C(O)C(=O)O,-68.2
5,COc1ccc(CN2CCN(CCCc3ccccc3)C(CCO)C2)c(OC)c1 (centres unmarked),-72.9
6,CN1CCN(C(=O)CCCOc2cc(=O)n(C)c3ccccc23)CC1,0.874
7,CCCc1nc(-c2ccc(-c3ccc(F)cc3)cc2)no1,7.85
8,O=S(=O)(c1ccc(OCC(O)CN2CCN(c3ccc(F)cc3)CC2)cc1)N1CCOCC1 (centres unmarked),-18.2
9,COc1ccc(S(=O)(=O)NC(C)C(=O)NCc2ccncc2)cc1OC (centres unmarked),15.7
10,CCC(Sc1nc2ccncc2[nH]1)C(=O)Nc1cc(Cl)ccc1C (centres unmarked),-44.3
11,Cc1ccccc1C(=O)Nc1ccnn1C1CCN(C(=O)c2cnsn2)CC1,-30.4
12,Clc1ccccc1Cc1noc(CN2CCCCC2CCc2ccccn2)n1 (centres unmarked),-29.4
13,CCN1CCC(NC(=O)Nc2cccc(C(F)(F)F)c2)CC1,-51.1
14,Cc1ccc2oc(C(=O)N3CCN(c4cccc(C)n4)CC3)c(C)c2c1,8.84
15,Cc1ccc(-c2ccc(/C=N/NC(=O)CN3CCCC3)o2)cc1Cl,-90.2
16,O=C(c1ccco1)N1CCN(C(=O)c2ccc(CS(=O)c3cccc(Cl)c3)o2)CC1 (centres unmarked),-14
17,COc1cc(C(=S)N2CCOCC2)ccc1OS(=O)(=O)c1ccccc1[N+](=O)[O-],-1.24
18,CCN1CCN(CCCNC(=O)CCC(=O)N2CCOc3ccc(Cl)cc32)CC1,-5.48
19,O=C(Nc1c(C(=O)N2CCN(c3ccccn3)CC2)oc2ccccc12)c1cccc([N+](=O)[O-])c1,-48.8
20,O=C(c1cc2nc(-c3ccccc3)cc(C(F)(F)F)n2n1)N1CCOCC1,-29.3
21,CCOC(=O)c1ccc(N2Cc3ccccc3C2=N)cc1,-61.3
22,COc1cnc(-c2ccccc2)nc1OC,12.4

row,Structure (SMILES),"hERG current change (%, negative = inhibition) at 10uM [%]"
1,O=S(=O)(c1ccc(Br)s1)N1CCN(c2ccnc3cc(Cl)ccc23)CC1,-14.8
2,CN(C)CCCN(C(=O)c1ccco1)c1nc2ccc(Br)cc2s1.Cl,-71.8
3,Cc1cc(C)c(S(=O)(=O)NCc2cccnc2)c(C)c1,-2.97
4,O=C(COC(=O)C(Cc1ccccc1)NC(=O)c1ccccc1)c1ccccc1 (centres unmarked),-1.84
5,CCOc1ccc(CCNC(=O)c2ccc(S(=O)(=O)N3CCCC3)cc2)cc1OCC,-8.47
6,CC1(C)CC(=O)C2=C(C1)OC(N)=C(C#N)C2c1ccccc1 (centres unmarked),-14.4
7,O=C(CCC1CCCN(C(=O)c2ccncc2)C1)NCc1ccc(F)c(F)c1 (centres unmarked),-1.99
8,COc1ccc(/C=N/NC(=O)c2ccncc2)cc1CN1CCOCC1,3.71
9,Nc1nc2n(n1)C(c1cccs1)CC(c1ccc(F)cc1)N2 (centres unmarked),-33.9
10,Cc1ccc(OCC(=O)Nc2ccc(CN3CCOCC3)cc2)cc1C,-39.3
11,CCN1CCN(C(=O)C2CCN(C(=O)c3cc4sccc4n3CC)CC2)CC1,-2.39
12,CC(C)(O)C#Cc1ccc(CN2CCN(Cc3ccccc3)C(CCO)C2)cc1 (centres unmarked),12
13,COc1ccc(CC(=O)NCC2CCCN(Cc3ccc(SC)cc3)C2)cc1 (centres unmarked),-67.5
14,COc1ccc(NS(=O)(=O)c2cccc(C(=O)NCc3ccccc3CN3CCCC3)c2)cc1,-64.4
15,Cc1nc(Nc2nc3c(c(=O)[nH]2)CCC3)nc2ccccc12,-10.2
16,COC(=O)c1ccccc1NC1=C/C(=N\S(=O)(=O)c2ccc(C(=O)O)cc2)c2ccccc2C1=O,-15.5
17,O=C(NCCC1=CCCCC1)c1cc(-c2ccccn2)nc2ccccc12,8.77
18,O=C(CN1CCN(Cc2ccccc2)CC1)c1c[nH]c2ccccc12,-56.5
19,O=C(/C=C/c1ccc2ccccc2n1)N1CCN(c2ccccc2)CC1,-52.1
20,C(#Cc1ccccc1)CN1CCOCC1.Cl,22.9
21,CCCOc1ccc(C2c3c(oc4cc(C)c(C)cc4c3=O)C(=O)N2CCCN(C)C)cc1OCC (centres unmarked),7.65
22,CCOC(=O)c1ccccc1NC(=O)c1ccc2c(=O)n3c(nc2c1)CCCCC3,-41.3

row,Structure (SMILES),"hERG current change (%, negative = inhibition) at 10uM [%]"
1,Cc1cc(NC(=O)COC(=O)C2CCN(C(=O)c3ccc(Cl)cc3)CC2)no1,-19.2
2,Cc1cc(NC(=O)/C=C/c2ccccc2)c(C(C)C)cc1O,10.7
3,CN1CCN(C(=O)CCC(=O)c2ccc(F)cc2)CC1,8.49
4,COc1ccc(-c2nc3ccccc3n2OCC(=O)O)cc1,18.5
5,Cc1ccc(C2N(c3ccccc3)C(=S)N3CCCN23)cc1 (centres unmarked),7
6,COC(=O)c1[nH]c2c(c1C)C(=O)CC(c1ccc(OC)cc1)C2 (centres unmarked),11
7,Cc1nc2ccc(Cl)cc2c(=O)n1-c1cccc(Cl)c1,3.78
8,O=C(Nc1ccc(OC(F)F)cc1)c1cc(S(=O)(=O)N2CCOCC2)ccc1F,-31.3
9,CNCCc1ccccn1.Cl,7.88
10,CCOc1ccc(N(Cc2ccc(C(=O)O)cc2)S(=O)(=O)c2ccc(C)cc2)cc1,-12.5
11,COc1ccc(Cl)cc1C(=O)OCC(=O)NCCNC(=O)COC(=O)c1cc(Cl)ccc1OC,-71.6
12,Nn1c(SCC(=O)Nc2nccs2)nnc1C1CC1,6.89
13,O=C(c1ccc(N2CCN(S(=O)(=O)c3ccccc3)CC2)c([N+](=O)[O-])c1)N1CCOCC1,-35.1
14,O=C(O)c1ccc(NC(=S)NC(=O)C(c2ccccc2)c2ccccc2)cc1,-6.52
15,Cc1cccc(C(=O)NC2CCN(C(=S)NCc3ccco3)CC2)c1,-46.7
16,Cc1ccccc1OC(C)C(=O)NCCC1=CCCCC1 (centres unmarked),-1.85
17,CC(C(=O)Nc1ccc(S(=O)(=O)N2CCCC2)cc1)N(C)Cc1ccc(F)cc1 (centres unmarked),-9.91
18,O=[N+]([O-])c1ccc(OCC(O)CN(C2CCCCC2)C2CCCCC2)cc1 (centres unmarked),-75.8
19,CSc1ccc(/C=C(/NC(=O)c2ccccc2)C(=O)N2CCN(C)CC2)cc1,-75.9
20,CCOC(=O)N1CCN(C(=O)c2ccc(Cn3c(=S)[nH]c4ccc(Br)cc4c3=O)cc2)CC1,13.3
21,COc1ccccc1NC(=O)Cn1c([N+](=O)[O-])cnc1C,11
